Measured values published in PubChem BioAssay (NCATS).
Records with an inconclusive call do not appear. A call without a number means that no potency is given here. Activity calls are given as the source filed them. Calls come from the whole dose curve; as a rule, active = well fitted curve in the direction sought with a large enough effect; inconclusive = small, poorly fitted or top-dose-only effect, or another doubt; inactive = no such curve, though single readings can be large; an effect the other way counts as inactive or inconclusive.

Legend:
[1] = P-glycoprotein substrates identified in KB-8-5-11 adenocarcinoma cell line, qHTS therapeutic library screen (AID 1346987); note: nearly all actives have a fitted effect of over 65% in size
Outline: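 In this qHTS, P-gp-rich KB-8-5-11 cells received library compounds across a concentration range. Viability was quantified by luminescence after 72 h at 37 degree C.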

[2] = NS1 protein of Zika virus - qHTS assay to identify small molecule inhibitors in human HEK 293 cells (AID 1347053); note: series mostly up to about 46 µM; nearly all actives have a fitted effect of over 55% in size
Outline: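 In this cell-based screen, HEK 293 cultures received compound for one hour before Zika MR766 at MOI = 0.5. NS1 was quantified 24 hours later by TR-FRET, normalized to virus-free wells and infected wells.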

[3] = qHTS of pediatric cancer cell lines to identify multiple opportunities for drug repurposing: Primary screen for TC32 cells (AID 1347089); note: nearly all actives have a fitted effect of over 60% in size
Outline: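 Luminescent CellTiter-Glo read-out of metabolically active TC32 cells after 48 h compound exposure. Primary: MIPE 11-point, 0.78 nM–46 µM; NPC 8-point, 0.59 nM–46 µM. Confirmatory: 11-point dilutions.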

Question: Which Potency [1] does the source give for CC(=Cc1ccccc1)C=C1SC(=S)N(CC(=O)O)C1=O here?
Answer: inactive

Question: What about the Potency [2] of the same molecule?
Answer: inactive

Question: What about the Potency [3] of the same molecule?
Answer: inactive

Question: What does the source list for CC(=O)OC1C(C)OC(Oc2c(-c3ccc(O)cc3)oc3cc(O)cc(O)c3c2=O)C(O)C1OC(C)=O (centres undefined)?
Answer: Potency [1]: inactive; Potency [2]: inactive; Potency [3]: inactive

Question: Which Potency [1] does the source give for CC[C@]1(O)C[C@@H]2CN(CCc3c([nH]c4ccccc34)[C@@](C(=O)OC)(c3cc4c(cc3OC)N(C=O)[C@@H]3C45CCN4CC=C[C@](CC)([C@H]45)[C@@H](OC(C)=O)[C@]3(O)C(=O)OC)C2)C1 (some centres undefined) here?
Answer: inactive

Question: And the Potency [3]?
Answer: inactive

Question: With COc1ccc2cccc(CCNC(C)=O)c2c1 as the molecule, how does the Potency [1] read?
Answer: inactive

Question: What about the Potency [2] of the same molecule?
Answer: inactive

Question: And the Potency [3]?
Answer: inactive

Question: For Clc1ccc(-c2nc3sccn3c2C=NOCc2ccc(Cl)c(Cl)c2)cc1, which Potency [1] is on record?
Answer: inactive

Question: What about the Potency [2] of the same molecule?
Answer: inactive

Question: And the Potency [3]?
Answer: inactive

Question: With O=c1[nH]cnc2c1ncn2[C@H]1CC[C@@H](CO)O1 as the molecule, how does the Potency [1] read?
Answer: inactive

Question: And the Potency [2]?
Answer: inactive

Question: And the Potency [3]?
Answer: inactive

Question: Which results are given for COc1ccc(C2Sc3ccccc3N(CCN(C)C)C(=O)C2OC(C)=O)cc1 (centres undefined)?
Answer: Potency [1]: inactive; Potency [3]: inactive

Question: Which results are given for NC1=N[C@@]2(c3cc(NC(=O)c4ccc(F)cn4)ccc3F)COC[C@@H]2CS1?
Answer: Potency [1]: inactive; Potency [2]: inactive; Potency [3]: inactive

Question: For COc1ccc(Cc2ccc(NC(N)=O)cc2)cc1-c1cccc(Cl)c1, which Potency [1] is on record?
Answer: inactive

Question: And the Potency [3]?
Answer: inactive

Question: Which Potency [1] does the source give for O=C(NCc1ccccc1)c1csc(Nc2ccncn2)n1 here?
Answer: inactive

Question: And the Potency [3]?
Answer: inactive

Question: For N#CC1(c2ccc(NC(=O)c3cccnc3NCc3ccncc3)cc2)CCCC1, which Potency [1] is on record?
Answer: inactive

Question: And the Potency [2]?
Answer: inactive

Question: And the Potency [3]?
Answer: inactive

Question: For COC1CCC(N(C(=O)C2CCC(C)CC2)c2cc(C3=CCCCC3)sc2C(=O)O)CC1 (centres undefined), which Potency [1] is on record?
Answer: inactive

Question: What about the Potency [2] of the same molecule?
Answer: inactive

Question: And the Potency [3]?
Answer: inactive

Question: Which Potency [1] does the source give for O=C(CCc1ccc(O)cc1)c1c(O)cc(O)cc1O[C@@H]1O[C@H](CO)[C@H](O)[C@H](O)[C@H]1O here?
Answer: inactive

Question: What about the Potency [2] of the same molecule?
Answer: inactive

Question: What about the Potency [3] of the same molecule?
Answer: inactive

Question: With CC(C)C(C)C=CC(C)C1CCC2C3=CC=C4CC(O)CCC4(C)C3CCC21C (centres undefined) as the molecule, how does the Potency [1] read?
Answer: inactive

Question: And the Potency [2]?
Answer: inactive

Question: And the Potency [3]?
Answer: inactive

Question: Which results are given for CC#CCn1c(N2CCC[C@@H](N)C2)nc2c1c(=O)n(Cc1nc(C)c3ccccc3n1)c(=O)n2C?
Answer: Potency [1]: inactive; Potency [2]: inactive; Potency [3]: inactive

Question: For O=C1NC(=O)C(=Cc2ccc(-c3ccc(F)cc3)o2)S1, which Potency [1] is on record?
Answer: inactive

Question: What about the Potency [2] of the same molecule?
Answer: inactive

Question: What about the Potency [3] of the same molecule?
Answer: inactive
